Mcl1 Bid PPI: Mcl-1/Bid interaction inhibition. Q07820. TR-FRET Mcl-1/Bid-Dy647 peptide binding, 1536-well. inhibition, % at 21.7 µM. hit rate 0.97% among 220,000. AID 1021;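 active = compounds that cut the binding signal by more than half at the single screening dose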;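 also: His-tagged Mcl-1 with europium anti-His antibody binding Bid BH3 peptide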
Target sequence (Q07820 whole entry, looked up): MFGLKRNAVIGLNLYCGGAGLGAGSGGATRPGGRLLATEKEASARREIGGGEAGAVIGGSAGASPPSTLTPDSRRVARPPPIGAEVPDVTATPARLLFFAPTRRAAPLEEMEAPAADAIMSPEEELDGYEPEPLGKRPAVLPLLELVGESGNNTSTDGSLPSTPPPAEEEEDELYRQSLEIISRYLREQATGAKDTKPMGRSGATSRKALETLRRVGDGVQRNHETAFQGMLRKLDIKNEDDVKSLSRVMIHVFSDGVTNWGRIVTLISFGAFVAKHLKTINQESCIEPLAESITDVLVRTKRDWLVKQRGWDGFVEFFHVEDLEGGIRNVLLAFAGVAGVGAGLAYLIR
Mcl1-Noxa inh: disrupts binding of human Mcl-1 to Noxa peptide; hit rate 1.5% among 220,000; Q07820; inhibition, % at 21.7 µM; TR-FRET Mcl-1/Noxa peptide binding, 2 h;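 active = compounds that cut the protein-peptide binding signal by more than 50% relative to plate controls in a single-dose test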;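 also: His-tagged Mcl-1 with rhodamine Noxa BH3 peptide and terbium anti-His antibody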
Bim-Mcl-1: disrupts Bim peptide binding to human Mcl-1; AID 1009; hit rate 0.1% among 190,000; Bead-based flow cytometry, Bim peptide-Mcl-1 binding; inhibition, % at 10 µM; Q07820; in the data active = inhibition above about 40%
MCL1-BIM inh: disrupts human MCL1 binding to BIM-BH3 peptide. GST-MCL1 / FITC-Bim-BH3 fluorescence polarization. inhibition, % at 10.9 µM. hit rate 0.68% among 320,000. AID 2057;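 active = inhibition above the mean inhibition of all tested compounds plus 3 SD, set per campaign, cut at about 40% in these data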;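 also: higher means more loss of mP so more displacement of Bim peptide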
14-3-3 Bad inh: disrupts binding of bovine 14-3-3 zeta to phospho-Bad peptide. P63103. TR-FRET 14-3-3zeta/Dy647-pBad peptide displacement, 1 h. inhibition, % at 21.7 µM. hit rate 0.71% among 220,000;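 active = inhibition above about 70%, limit read from the data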
Target sequence (P63103 whole entry, looked up): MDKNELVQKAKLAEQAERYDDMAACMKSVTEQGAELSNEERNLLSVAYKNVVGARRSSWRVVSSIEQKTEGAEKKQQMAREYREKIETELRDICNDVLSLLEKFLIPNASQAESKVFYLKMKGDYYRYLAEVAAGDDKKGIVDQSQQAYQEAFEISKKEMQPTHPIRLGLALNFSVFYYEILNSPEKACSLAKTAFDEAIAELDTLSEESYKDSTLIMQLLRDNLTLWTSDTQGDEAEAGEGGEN
A number is an active result; 0 = inactive; - = no result given; [ ] = remark or other dose. In the library only some 2.5% were active in any assay of this set; here they are far more common.

SMILES	Mcl1 Bid PPI	Mcl1-Noxa inh	Bim-Mcl-1	MCL1-BIM inh	14-3-3 Bad inh
CCN(c1ccccc1)S(=O)(=O)c1ccc2[nH]cc(C(=O)N3CCOCC3)c(=O)c2c1	57.4	0	0	0	0
O=C(COC(=O)c1ccc(O)cc1O)Nc1cccc2ccccc12	-	-	-	0	-
Cc1ccc(-n2c(C)nc3ncnc(-c4ccccc4)c32)cc1	0	0	0	0	0
Cc1ccc(NC(=O)COC(=O)CSCC(=O)Nc2cc(C)on2)c(C)c1	-	-	-	0	-
O=C(NCCCN1CCCC1=O)c1ccc2c(c1)OCO2	61.9	0	0	0	0
COC(=O)c1c(C(=O)OC)c2ccccn2c1C(=O)c1ccc([N+](=O)[O-])cc1	-	-	-	0	-
CC(NCc1ccc(N(C)C)cc1)C1CC2CCC1C2 (stereo not given)	0	0	0	0	77.8
Cc1ccn(CCC(=O)NC2CCCc3c2cnn3-c2cccc(C)c2C)n1 (stereo not given)	-	-	-	0	-
N/C(CS(=O)(=O)c1ccccc1)=N\OC(=O)c1ccc(F)cc1	-	-	-	0	-
O=C(N=Nc1c(O)[nH]c2ccc(Br)cc12)c1cc(-c2cccs2)nc2ccccc12	75	68	0	-	86
COc1ccccc1C(=O)NC(=O)COC(=O)Cc1ccc(F)cc1	-	-	-	0	-
CC(=O)N(CN1C(=O)CCC1=O)c1ccc(Cl)c(Cl)c1	0	0	0	0	82
O=C(C[n+]1cc(-c2ccc(F)cc2)n2c1CCC2)c1cccs1	0	0	-	0	0
COc1cccc(NC(=O)c2ccc(CN3CCc4ccccc4C3)cc2)c1	-	-	-	0	-
C/C(N)=C(/C#N)C(=O)CSc1nc2cc(Cl)ccc2s1	0	53	0	0	0
COc1cccc(NC(=O)CNC(=O)N2CC(=O)Nc3ccccc32)c1	-	-	-	0	-
c1ccc(-n2nnc3cnccc32)cc1	0	0	0	0	0
CCOC(=O)C1CCN(S(=O)(=O)c2ccc(CNC(=O)c3ccccc3)s2)CC1	-	-	-	0	-
COC(=O)C1=C(C)NC(C)=C(C(=O)OC)C1C(=O)OCc1nnc(-c2ccccc2)o1	-	-	-	0	-
Cc1nc(Nc2cccc(F)c2)c2oc3ccccc3c2n1	-	-	-	0	-
CC(=O)Nc1ccc(-c2csc(NC(=O)c3ccc(C)o3)n2)cc1	0	-	0	0	0
N#C/C(=C\c1sc(N2CCOCC2)nc1-c1ccccc1)C(=O)Nc1cccc2ccccc12	57	0	0	-	0
CCc1n[nH]c(=S)n1/N=C/c1ccccn1	-	-	-	0	-
O=C(Cc1csc(Nc2nc(=S)[nH]c3ccccc23)n1)NCc1ccc(Cl)cc1	56	0	0	0	0
COC(=O)c1ccccc1S(=O)(=O)N1CCn2cccc2C1C (stereo not given)	69.3	0	0	0	0
SMILES	Mcl1 Bid PPI	Mcl1-Noxa inh	Bim-Mcl-1	MCL1-BIM inh	14-3-3 Bad inh
CC(=O)N1CCCN(Cc2cn(-c3ccc(C)cc3)nc2-c2ccc(F)cc2)CC1	56	0	0	0	0
C#CCOCCOCCOCCNc1nc(N2CCN(C(=O)[C@H](CCC(=O)O)n3cc(C(N)CC(C)C)nn3)CC2)nc(N2CCN(C(=O)[C@H](Cc3ccc(O)cc3)n3cc(C(N)CC(C)C)nn3)CC2)n1 (stereo not given in full)	59	0	0	0	0
O=C(COC(=O)CCN1C(=O)c2ccccc2C1=O)Nc1ccc(S(=O)(=O)N2CCCC2)cc1	0	0	0	0	-
COC(=O)CCCNC(=O)CCc1nnc(-c2ccc(-c3ccccc3)cc2)o1	-	-	-	0	-
CN1CCN(c2ccc(C(=O)c3cn(-c4ccc(F)c(Cl)c4)nn3)cc2)CC1	0	0	0	0	76.3
COCCCn1c(=O)/c(=C\c2ccccc2OC(F)F)s/c1=C(/C#N)C(=O)NC(C)C	0	0	0	0	0
O=C(CN1C(=O)C2CCCCC2C1=O)Nc1ccccc1C(=O)O (stereo not given)	-	-	-	0	-
COc1ccc(N2C(=O)CC(NC34CC5CC(CC(C5)C3)C4)C2=O)c(OC)c1 (stereo not given)	57	0	0	0	0
O=C(CSc1ccccc1)NCCCN1CCOCC1	0	0	0	0	0
CCOC(=O)C1CCCCN1Cc1cccc(OC)c1OC (stereo not given)	0	0	0	0	76
CC(=O)Nc1ccc2nc3ccccc3nc2c1	0	0	-	50	0
O=C(CSc1ccsc1[N+](=O)[O-])Nc1cccc(F)c1	0	97.9	0	-	0
COc1cccc(N/C(SCc2ccccc2Cl)=C(/C#N)C(=O)NCc2cccs2)c1	0	0	0	0	0
O=C(CSc1nnc(COc2ccc3c(c2)CCCC3)o1)Nc1ccc(F)cc1	0	0	0	0	87.3
Cc1ccc(NC2Sc3ccccc3NC2=O)cc1 (stereo not given)	0	55.9	0	0	0
CCOC(=O)C1=C(C)N(c2ccccc2)C(=O)/C1=C\c1ccc(O)c(OC)c1	0	0	-	0	0
CN(CC(=O)Nc1ccc(F)cc1)C(=O)COC(=O)c1ccc(=O)n(Cc2ccccc2)n1	-	-	-	0	-
CN(C)Cc1cc(O)c(CN(C)C)cc1O	0	60	-	48	0
CCOc1cccc(CN2CCN(c3cccc(C(F)(F)F)c3)CC2)c1O	0	0	0	0	0
CCOc1ccc(NC(=O)C2CC(=O)N(CCc3ccc(OC)c(OC)c3)C2)cc1OCC (stereo not given)	-	-	-	0	-
CCOC(=O)C1=C(O)c2ccccc2C(=O)/C1=C\c1ccc(CC)cc1	51.9	84.6	0	0	0
O=C(CCCN1C(=O)/C(=C\c2cccs2)SC1=S)Nc1cccc(C(=O)O)c1	0	0	0	0	0
CCN1C(=O)/C(=C/c2cccs2)SC1=Nc1ccc(OC)cc1	97.2	0	0	0	0
CC(/C=N/NC(=O)CSc1nnc(SCc2ccccc2)s1)=C\c1ccco1	0	51	0	0	0
CN(C)c1ccc2c3c(cccc13)C(=O)N(c1ccccc1)C2=O	0	0	0	77	0
SMILES	Mcl1 Bid PPI	Mcl1-Noxa inh	Bim-Mcl-1	MCL1-BIM inh	14-3-3 Bad inh
O=C(CSCc1ccccc1)NCCCN1CCOCC1	98	0	0	0	0
O=C(CCCN1C(=O)c2ccccc2C1=O)NCCCn1ccnc1	82	0	0	0	0
O=C(NCCCN1CCCC1=O)NC1CCCCC1	0	0	54.0	0	0
Cn1c2c(c(=O)n(C)c1=O)C(NS(=O)(=O)c1ccccc1)(C(F)(F)F)C(=O)N2 (stereo not given)	0	51	0	0	0
Cc1ccc(OCC(=O)N2CCC(N3CC(C)CC(C)C3)CC2)cc1 (stereo not given)	-	-	-	0	-
CC1(C)CC(=O)C(C=Nc2cccnc2)=C(O)C1	0	0	0	0	0
C=CCN1C(=O)C(C)S/C1=N\S(=O)(=O)c1ccc(Cl)cc1 (stereo not given)	0	0	0	0	0
COc1cccc(N/C(SCc2ccccc2C)=C(/C#N)C(=O)NCc2cccs2)c1	54.0	0	0	0	0
O=c1nc(C(F)(F)F)nc2ccccn12	0	0	0	0	0
Cc1cc(C)c(NC(=O)CN2C(=O)NC3(CCCc4ccccc43)C2=O)c(Cl)c1 (stereo not given)	-	-	-	0	-
CCC(Cc1ccccc1)NC(=O)Cn1ncc2ccsc2c1=O (stereo not given)	0	0	0	0	0
COc1ccccc1C(=O)COC(=O)COc1cccc2c1OC(C)(C)C2	-	-	-	0	-
